Screening data: PubChem BioAssay, several laboratories
PLAP activator – activators of human placental alkaline phosphatase. P05187. hit rate 1.2% among 96,000. purified PLAP enzyme, luminescent substrate read-out; active compounds read high. activation fold at 20 µM; in the data active = activation fold above about 2
M1 antag – M1 muscarinic receptor (rat) antagonism | P08482 | CHO-M1 cells, Fluo-4 calcium, ACh EC80 antagonist mode; active compounds read low | B-score at 10 µM | hit rate 3.4% among 64,000;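 active = calcium fluorescence response, raw or row-and-column corrected B-score, differing from the plate sample mean either way at a set confidence level, mostly lower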
Target sequence (P08482 whole entry, looked up): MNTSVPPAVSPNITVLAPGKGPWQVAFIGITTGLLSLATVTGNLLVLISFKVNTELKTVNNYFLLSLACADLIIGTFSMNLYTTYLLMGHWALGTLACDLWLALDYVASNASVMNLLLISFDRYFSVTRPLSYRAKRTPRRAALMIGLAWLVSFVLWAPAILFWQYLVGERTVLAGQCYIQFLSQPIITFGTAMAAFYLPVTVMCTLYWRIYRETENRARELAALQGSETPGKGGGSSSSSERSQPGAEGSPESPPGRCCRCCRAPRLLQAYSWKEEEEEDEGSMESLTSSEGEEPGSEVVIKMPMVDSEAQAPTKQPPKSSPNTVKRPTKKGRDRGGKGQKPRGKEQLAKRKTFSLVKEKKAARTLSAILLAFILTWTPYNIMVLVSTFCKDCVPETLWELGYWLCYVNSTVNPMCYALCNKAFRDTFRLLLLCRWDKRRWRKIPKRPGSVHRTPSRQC
Cav3 T inh – human Cav3.2 channel inhibition, primary screen; Cav3.2-expressing cells, Fluo-4 calcium fluorescence FDSS; active compounds read low; B-score at 10 µM; hit rate 4% among 100,000; AID 449739;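 active = single-dose well whose peak fluorescence ratio is a statistical outlier from its plate by either plate-standardised score or position-corrected B-score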
M1 agonist – agonists of M1 muscarinic receptor; CHO-M1 cells, Fluo-4 calcium fluorescence, agonist mode; active compounds read high; B-score at 10 µM; hit rate 3% among 64,000; AID 626;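 active = fluorescence rise, raw or as B-score row- and column-corrected plate score, outside the 99.7% band of its plate's samples, either direction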
Starred values were filed as active, the others as inactive; nt = no result shown. Most compounds without a hit are left out; they make up all but 7.6% or so of the library.

SMILES	PLAP activator	M1 antag	Cav3 T inh	M1 agonist
COc1ccc(C2C=C(c3ccc(Cl)cc3)Nc3nc(NC(C)=O)nn32)cc1 (centres undefined)	1.9	-1.7	nt	235*
c1ccc(Cn2nnnc2C(c2cccs2)N2CCc3ccccc3C2)cc1 (centres undefined)	0.8	-0.0228	-3.84*	-0.415
CCOC(=O)C1CCN(C(=O)CN(c2cc(OC)ccc2OC)S(=O)(=O)c2ccccc2)CC1	1.6	1.6	0.125	-0.536
O=C(CSc1nnc(Cc2cccs2)n1Cc1ccco1)Nc1cccc(Cl)c1	0.9	0.547	-3.48	-0.848
COCCCNC(=O)c1cc(C(=O)c2c(-c3c(Cl)cccc3Cl)noc2C)c[nH]1	1.5	nt	1.03	nt
Fc1cccc(CN2CCN(c3ncccn3)CC2)c1	1	nt	-1.03	nt
c1ccc(C(c2nnnn2Cc2ccco2)N2CCN(c3nc4ccccc4s3)CC2)cc1 (centres undefined)	nt	nt	-3.39*	nt
CCCCSc1nc(NCc2ccco2)c2c3c(sc2n1)COC(C)(C)C3	1	nt	-5.7*	nt
O=C(c1cc2ccccn2n1)N1CCCC1	0.9	0.672	nt	-0.505
Cc1ccc(C(=O)NCCn2cc(SCC(=O)Nc3cc(C)on3)c3ccccc32)cc1	0.7	0.374	-4.02*	1.33
Cc1ccc(OCCn2c(CCNC(=O)C(C)C)nc3ccccc32)cc1	1.2	nt	-6.9*	nt
Cc1cc(N2CCCCC2)nc2ccc(NC(=O)c3ccc(Br)o3)cc12	1.6	nt	-4.92*	nt
COc1ccc(C(=O)Nc2cc(C(F)(F)F)ccc2Cl)cc1OC	0.8	nt	-0.0216	nt
CC1CCN(C(=O)CSc2nnc(-c3cc4ccccc4cc3O)n2Cc2ccco2)CC1	1.4	-0.955	0.25	-0.434
COc1cccc(NC(=O)CC2(CC(=O)O)CCCC2)c1	1.3	0.557	0.636	0.576
O=C(CN(Cc1ccco1)C(=O)CNS(=O)(=O)c1ccc(Cl)cc1)NC1CCCCC1	1.5	0.293	-4.84*	0.285
Cc1ccc(CNC(=O)CS(=O)Cc2nc(-c3ccccc3C)oc2C)cc1 (centres undefined)	1.4	-0.263	-4.47*	0.807
CCOC(=O)Cn1c(=NC(=O)CSC(C)=O)sc2ccccc21	1.1	0.0637	-9.42*	-0.043
Cc1nc2ccccc2c2oc(C(=O)N3CCc4ccccc4C3)cc12	1.5	0.725	1.05	6.03*
CC(C)Cc1nc(N2CCN(C(=O)C(C)C)CC2)c(C#N)c2c1CCC2	1.1	0.568	-5.74*	2.47
Cc1onc(-c2ccccc2Cl)c1C(=O)OCC(=O)N1CCCc2ccccc21	1.4	-0.746	-7.4*	-0.148
CC1=CC(c2ccc(Cl)cc2)n2nc(NC(=O)c3ccccc3)nc2N1 (centres undefined)	2.3*	nt	-1.83	nt
Fc1ccc2[nH]c3c(N4CCN(C5CCCCC5)CC4)ncnc3c2c1	2.3*	-1.01	nt	-0.319
CC(C)Cc1nc(N2CCN(C(=O)c3ccccc3)CC2)c(C#N)c2c1CCC2	1.2	nt	-3.75	nt
COc1cccc(/C=N/NC(=O)CCc2ccccc2)c1	5.8	nt	-0.117	nt
SMILES	PLAP activator	M1 antag	Cav3 T inh	M1 agonist
Cc1cc(C)cc(NC(=O)Nc2ccc3c(c2)N(C)C(=O)CS3)c1	0.9	nt	0.0113	nt
CCOC(=O)c1oc2ccccc2c1NC(=O)c1ccccc1OC	1.1	0.317	-4.69*	1.06
CCn1c(SCC(=O)Nc2oc(-c3ccccc3)c(-c3ccccc3)c2C#N)nnc1-c1cc(OC)cc(OC)c1	2.2*	nt	-2.57	nt
CCCCCCCCC(=O)NC(NC(=S)N1CCOCC1)C(Cl)(Cl)Cl (centres undefined)	nt	nt	-4.16*	nt
CC1(C)C(N(O)C(=O)Nc2ccc(Cl)cc2)N(c2ccc(Cl)cc2)C(=O)N1CC(=O)NN (centres undefined)	2*	nt	-1.8	nt
Cc1cc(C)c(C#N)c(SCC2COc3ccccc3O2)n1 (centres undefined)	1.1	0.192	-4.73	-0.669
COC(=O)Cc1c(C)nc2nc(NCc3cccc([N+](=O)[O-])c3)[nH]n2c1=O	1.1	nt	1.12	nt
O=C(OC(C(=O)NCC1CCCO1)c1ccc(F)cc1)c1cccs1 (centres undefined)	nt	nt	1.33	nt
CCCC(C)C(=O)Nc1ccc(C(N)=O)cc1 (centres undefined)	1.1	0.152	1.19	0.266
COc1ccc(CCn2c(C)cc3c(c2=O)C(c2ccc4c(c2)OCO4)C(C#N)=C(N)O3)cc1OC (centres undefined)	1	-0.208	1.02	-0.0631
O=C(CSc1ncc(-c2ccc(F)cc2)n1Cc1ccco1)Nc1nccs1	0.9	-0.344	-0.201	0.881
CC(C)c1ccc(NC(=O)C(c2ccc3c(c2)OCO3)N2CCC3(CC2)OCCO3)cc1 (centres undefined)	1.7	-0.592	-7.52*	-0.0111
O=C(OCCN1CCN(c2ncc(C(F)(F)F)cc2Cl)CC1)c1ccc(F)cc1	1.3	nt	-0.0682	nt
COc1cc(OC)c(NC(=O)CS(=O)(=O)Cc2nc(-c3ccc(C)cc3)oc2C)cc1Cl	1.2	1.37	-4.86*	0.705
CC(C)CC(NC(=O)OC(C)(C)C)c1cn([C@@H](CCC(=O)OC(C)(C)C)C(=O)N2CCN(C(=O)OC(C)(C)C)CC2)nn1 (some centres undefined)	nt	nt	-2.59	nt
Cc1cccc(Nc2nnc(SCc3cn4ccsc4n3)s2)c1	2.1*	0.0914	-0.658	1.69
COc1ccccc1OCC(=O)Nc1oc(-c2ccccc2)c(-c2ccccc2)c1C#N	1.5	0.703	-6.91*	-1.34
Cc1csc(NC(=O)CCCSc2nc3ccccc3s2)n1	1.4	0.0323	-2.95	0.479
CC(C)NC(=O)CSc1nc2ccccc2n1-c1ccccc1	nt	0.945*	-1.09	0.255
CC1=CC(=C2C(=O)c3ccccc3C2=O)C=C(C)N1Cc1ccco1	1	-0.777	nt	-0.5
C=CCOC(=O)C1=C(C)NC(C)=C(C(=O)OCC=C)C1c1ccc(O)cc1	1.6	0.3	-0.471	0.299
O=C(Nc1nncs1)c1c(F)c(F)c(F)c(F)c1F	0.8	1.04*	2.35	-0.578
CCn1nnc(NC(=O)c2cc3ccccc3o2)n1	0.8	3.35*	0.383	0.213
CCCN(CC1CC1)C(=O)CSc1nnc(-c2cc(-c3cccs3)nc3ccccc23)o1	1.7	nt	-1.22	nt
CCCCn1nnc(NC(=O)c2ccc(-c3cccc(Cl)c3)o2)n1	0.9	nt	-4.89*	nt
SMILES	PLAP activator	M1 antag	Cav3 T inh	M1 agonist
NS(=O)(=O)c1ccc(CCNC(=O)Nc2ccc(Cl)c(Cl)c2)cc1	0.9	nt	-0.52	nt
Cn1c(=O)c2c(nc(SCCN3CCOCC3)n2Cc2ccc(F)cc2)n(C)c1=O	1.7	0.81	-0.0158	0.338
Cc1ccc2[nH]c3c(N4CCN(Cc5ccccc5)CC4)ncnc3c2c1	2*	-1.66	-3.91	5.63
CCCCCCCCCCSc1n[nH]c(NC(C)=O)n1	2.9*	nt	-2.35	nt
O=C(O)c1cc2c([nH]c1=O)CCCC2	0.8	-2.22	-0.38	0.523
CC1CCCN(CCCNC(=O)C2CC(=O)N(c3ccc(F)c(Cl)c3)C2)C1 (centres undefined)	1.3	0.242	0.114	-0.213
CCOC(=O)C(C)Sc1ncnc2c1nnn2-c1ccc(F)cc1 (centres undefined)	0.9	-0.817	-1.66	-0.411
COCc1[nH][nH]c(=O)c1C=Nc1ccccc1	2*	nt	0.0462	nt
Cn1c(=O)c2c(nc(CN3CCN(c4ccccc4)CC3)n2CCc2ccccc2)n(C)c1=O	nt	0.802	-5.65*	0.125
Cc1csc(NC(=O)Cc2c[nH]c3ccccc23)n1	0.9	nt	-4.12*	nt
